# IL2 activator – qHTS of IL-2 Activators; 360,000 tested, 0.065% active; IL-2 activation reporter assay, cell-based qHTS; stimulated with anti-CD3/CD4/CD28 beads; in transgenic mouse T cells; activation, % (series mostly up to about 46 µM); AID 652025, 2013; in the data active means activation above about 50%; inconclusive means mostly about 30% to 49%; further: 0% is about no effect
#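 Readout: EGFP and DsRed signals by fluorescent plate cytometry. Unstimulated transgenic mouse T cells received compound 60 min before antibody-bead stimulation, then incubated 18 h at 37 degrees C.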
# Anesthetic bind – qHTS Assay for Identification of Novel General Anesthetics. apoferritin/1-aminoanthracene competitive binding, fluorescence. 350,000 tested, 0.074% active. Potency, µM (doses to about 77.5 µM), without a hit: top-dose activity change, negative = displacement, actives largely listed as inhibitors. AID 485281, 2010; further: potency means the concentration at half of the fitted maximal effect; on the % scale 0 is the no-effect control and ±100 the full control effect; nearly all actives have a fitted effect of over 20% in size
# Target sequence (P02791 2-175 limits assumed): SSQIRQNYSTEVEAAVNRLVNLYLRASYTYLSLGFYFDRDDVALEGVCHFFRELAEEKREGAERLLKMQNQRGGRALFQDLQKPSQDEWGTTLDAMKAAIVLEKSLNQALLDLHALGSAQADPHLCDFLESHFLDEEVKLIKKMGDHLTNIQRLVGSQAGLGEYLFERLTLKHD
#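 Read-out: endpoint 1-AMA fluorescence, excitation 380 nm and emission 535 nm, after compounds sit 10 min at room temperature with 10 uM horse-spleen apoferritin in 50% saturated 1-AMA/PBS. Values come from four-parameter Hill fits.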
# BRCA1 expr act – qHTS Assay to Identify Small Molecule Activators of BRCA1 Expression. MCF7-BRCA1-FFLuc reporter, luminescence, 48 h; response scale: scaled: vehicle 0%, 10 µM genistein 100%. Potency, µM (doses to about 46.1 µM), for inactives: at the top dose activation, hits mostly activators. 380,000 tested, 1.1% active. AID 624202, 2012; further: potency means the concentration at half of the fitted maximal effect; nearly all actives have a fitted effect of over 80% in size
#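 Using MCF7 cells harboring a BRCA1 firefly luciferase reporter, plated 2 h before compound pinning, the screen measured luminescence after 48 h incubation. Responses were normalized to DMSO and 10 microM genistein, then fitted for concentration-effect.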
# Integrin act MD – qHTS for Activators of Integrin-Mediated Alleviation for Muscular Dystrophy; alpha7betagal myoblasts, beta-gal FDG fluorescence, 48 h; Potency, µM (highest dose often 38.3 µM), inactives show at the highest dose activation, usual class: activators; 350,000 tested, 0.064% active;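 further: potency means the concentration at half of the fitted maximal effect; 100% = response of the positive control SU9516; nearly all actives have a fitted effect of over 60% in size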
#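 Alpha7betagal+/- myoblasts (passage 13) were plated 16-24 hr, then exposed to compounds (1:260 dilution of DMSO stock) for 48 hours at 37C. After MPER lysis, β-galactosidase reporter activity was read as FDG fluorescence (ex 480/em 540) after 30 minutes.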
# PKM2 act – qHTS Assay for Activators of Human Muscle isoform 2 Pyruvate Kinase. Potency, µM (series often up to 57.5 µM), for inactives: at the highest dose activation, most hits filed as activators. 260,000 tested, 0.34% active. purified PKM2, Kinase-Glo ATP luminescence, activation; response scale: 0% is enzyme alone, no compound. AID 1631, 2009; further: potency means the concentration at half of the fitted maximal effect; on the % scale 0 is the no-effect control and ±100 the full control effect; nearly all actives have a fitted effect of over 55% in size
#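 Kinase-Glo luminescence reports ATP generated from ADP (0.1 mM) and PEP (0.5 mM) by purified hPK-M2 after 1 h at room temperature, pH 7.2 imidazole buffer; intermediate enzyme activity allows detecting inhibitors and activators.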
# * = called active by the depositor; ? = inconclusive; . = no result given; [ ] = another dose, or the depositor's remark. Hits are enriched below; roughly 1.3% of the tested compounds scored in any of these assays. Unless noted, the call rests on the fitted dose curve; in most records, active means well fitted curve in the direction sought with a large enough effect; inconclusive means small, poorly fitted or top-dose-only effect, or another doubt; inactive means no such curve, though single readings can be large; an effect the other way counts as inactive or inconclusive.
SMILES,IL2 activator,Anesthetic bind,BRCA1 expr act,Integrin act MD,PKM2 act
O=C(Cc1ccc([N+](=O)[O-])cc1)c1ccc(O)cc1O,1,4%,10µM*,4%,30%
CCOc1cc(/C=N/NC(=O)c2ccc(NC(=O)C3CC3)cc2)ccc1O,0,-13%,-24%,-15%,0%
Cc1cccc(NC(=O)COc2ccc(Br)cc2/C=N/O)c1,-1,-4%,4.5µM*,11%,-21%
CCOC(=O)c1c(-c2ccccc2)csc1N1C(=O)Nc2ccccc2N1O,0,-10%,-4%,9%,-1%
CN1C(=O)C[C@H](C(=O)O)[C@@H]1c1cccnc1,.,2%,.,.,.
CO[C@@H]1/C=C\CC(=O)N2CCC[C@@H]2C(=O)OC[C@H](C)C(=O)OC[C@H]1C,.,3%[15.3 µM],.,.,.
Cc1c(C(=O)Nc2cccc(C#N)c2)sc2nc3n(c(=O)c12)CCCCC3,.,56%,.,.,.
CCc1cccc(NC(=O)c2ccc3c(c2)c(C)c(C)n3Cc2ccc(F)cc2)c1,.,51%,.,.,.
CCCCCC(=O)Nc1ccc2ccccc2c1,1,-15%,2.8µM*,30%,0%
Cc1ccc(Cn2c(C)c3cnn(CC(=O)N4CCN(c5cc(C)ccc5C)CC4)c(=O)c3c2C)cc1,.,2%,.,.,.
Cc1ccc(N/N=C/c2ccncc2)cc1,0,-20%,6.3µM*,0%,.
Cc1ccc2oc(=O)c(/C=C(\O)c3cccs3)nc2c1,-2,-8%,?,-3%,7%
COc1cc2c3nnc(-c4ccc(F)cc4)c-3cn(Cc3ccccc3F)c2cc1OC,87*,12%,-2%,0%,-9%
Cc1cccn(Cc2c(F)cccc2Cl)c1=O,7,4%,-2%,12%,32µM*
COC(=O)C1=C(C)NC(C)=C(C(=O)OCCSc2ccccc2)C1C (stereo not given),.,306%,.,.,.
Cc1nnc(SCC(=O)Nc2nsc(-c3ccc(C(C)(C)C)cc3)n2)s1,-3,?,1.1µM*,-5%,-5%
O=C(NCCc1ccccc1)c1cccc(NC(=O)C2CC2)c1,0,.,6.3µM*,27%,.
Fc1cccc2sc(N3CCOCC3)nc12,-1,-8%,82%,-39%,-5%
COc1cc(S(=O)(=O)Nc2ccc(C)cc2)ccc1N=Cc1c(C)c(C#N)c(=O)n(C)c1O,448*,-4%,18%,-6%,-7%
CCOc1ccccc1-c1nc(-c2ccc(C)nc2OC)no1,1,-20%,7.1µM*,3%,1%
CCOc1ccc2nc(NC(=S)N(C)C)sc2c1,-4,-13%,?,-10%,-8%
OC1OC[C@H](O)[C@@H](O)[C@H]1O (stereo not given in full),.,0%,.,.,.
NNC(=O)c1ccc(C(=O)N(c2ccccc2)c2ccccc2)cc1,.,.,-4%,.,.
COc1ccc(-c2cc(COc3ccccc3)on2)cc1,-2,10%,?,10µM*,-1%
Fc1ccc2cnc(C3=CCCCC3)cc2c1,-2,.,0%,17%,.
O=C(COc1ccccc1C(=O)Nc1cccc([N+](=O)[O-])c1)Nc1ccc(Br)cc1,.,.,-2%,.,.
Cc1ccccc1Cn1c(CN2CCC(C(=O)NCCc3ccccc3)CC2)cc2ccccc21,.,62%,.,.,.
COc1cccc2oc3ccc(C#CC4(N)CCCCC4)cc3c(=O)c12,0,105%,7.9µM*,-5%,0%
Cc1ccc2nc(NC(=O)COC(=O)CSc3nc(C)cc(C)n3)sc2c1,-2,-14%,10µM*,2%[7.66 µM],-1%

# Bioassay records (PubChem)
